Test results from PubChem BioAssay.
“And” between values parts separate entries of the source, which are not always exact repeats. Identical values can stand only once. Values without a mark were called inactive. Results filed as inconclusive are left out. The source made the active and inactive calls. Unless noted, the limit is not given here; nearly all actives have IC50 up to about 30 µM.

Experiment: JHH-DIPG-1 glioma cell viability, MIPE5.0 library, CellTiter-Glo luminescence, qHTS (AID 1347067; cut-off not given, nearly all actives have AC50 up to about 26 µM;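 also: cells exposed to compound for 48 hours before readout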)
Conditions: JHH-DIPG-1 glioma viability, CellTiter-Glo ATP luminescence

SMILES	AC50	outcome
COc1ccc(-c2ccc3c(N4CCOC[C@@H]4C)nc(N4CCOC[C@@H]4C)nc3n2)cc1CO	0.059 µM (active)	
COc1cccc2cc(-c3nc(C4CCC(C(=O)O)CC4)n4ncnc(N)c34)[nH]c12 (stereo not given)	1.18 µM (active)	
Cc1cnc(NC(=O)Nc2cc(Br)c(C)cc2OC[C@@H]2CNCCO2)cn1	20.9 µM (active)	
CC(C)CNc1ccnc(NCc2csc(-c3ccccc3)n2)n1	20.9 µM (active)	
NCc1c[nH]c(=S)n1[C@H]1CCc2c(F)cc(F)cc2C1		inactive
COC(=O)c1ccc2c(C(=Nc3ccc(N(C)C(=O)CN4CCN(C)CC4)cc3)c3ccccc3)c(O)[nH]c2c1	5.9 µM (active)	
Cc1ccc(F)c(NC(=O)Nc2ccc(-c3cccc4[nH]nc(N)c34)cc2)c1	1.05 µM (active)	

Experiment: growth inhibition of DIPG cells – cell-based, MIPE5.0 library, qHTS (AID 1347068);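 as to IC50: cells exposed to compound for 48 hours before viability readout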
Conditions: SU-DIPG-XXV viability

SMILES	IC50	outcome
N#CCNC(=O)c1ccc(-c2ccnc(Nc3ccc(N4CCOCC4)cc3)n2)cc1	18.6 µM (active)	
COc1ccc2c(c1)CC[C@@H]1[C@@H]2CC[C@]2(C)[C@@H](NCCCCCCN3C(=O)C=CC3=O)CC[C@@H]12		inactive
CC1(C)CCC2=C(O1)c1ccccc1C(=O)C2=O	23.5 µM (active)	
Cc1ncc(-c2ccnc(Nc3ccc(S(C)(=O)=O)cc3)n2)n1C(C)C	2.95 µM (active)	
CCOc1cc(/C=C2/C(=O)N(c3ccccc3)N=C2C)cc(Cl)c1OCC(=O)OC		inactive
C#CCN(C)CC1=Cc2ccccc2Oc2ccccc21		inactive
Nc1nc(Nc2ccc(S(N)(=O)=O)cc2)nn1C(=O)c1c(F)cccc1F	10.5 µM (active)	
C/C(O)=C(\C#N)C(=O)Nc1ccc(C(F)(F)F)cc1		inactive
O=C(Nc1ccccc1-c1cn2c(CN3CCNCC3)csc2n1)c1cnc2ccccc2n1	10.5 µM (active)	
COc1cc(C(C)C)c(Oc2cnc(NC(CO)CO)nc2N)cc1I		inactive
O[C@@H](COc1cccc2ncccc12)CN1CCN(C2c3ccccc3[C@@H]3[C@H](c4ccccc42)C3(F)F)CC1 (stereo not given in full)	18.6 µM (active)	
CC(C)c1cc(C(C)C)c(CC(=O)NS(=O)(=O)Oc2c(C(C)C)cccc2C(C)C)c(C(C)C)c1	8.33 µM (active)	
COc1cc(C)c(Sc2cnc(NC(=O)c3ccc(CNC(C)C(C)C)cc3)s2)cc1C(=O)N1CCN(C(C)=O)CC1 (stereo not given)	14.8 µM (active)	
COc1cc(F)c(C(C)C)cc1-c1ccc(C(F)(F)F)cc1CN1C(=O)O[C@H](c2cc(C(F)(F)F)cc(C(F)(F)F)c2)[C@@H]1C		inactive
CC1(C)CNc2cc(NC(=O)c3cccnc3NCc3ccncc3)ccc21		inactive
CC(C)C[C@@H](N)[C@H](O)C(=O)N[C@H](C(=O)N[C@H](C(=O)N[C@@H](CC(=O)O)C(=O)O)C(C)C)C(C)C		inactive
COc1c(OCCCN2CCOCC2)ccc2c3n(c(=NC(=O)c4cnc(N)nc4)nc12)CCN3	0.382 µM (active)	
CC(=O)O/N=C1/C(c2c(O)[nH]c3cc(Br)ccc23)=Nc2ccccc21	9.34 µM (active)	
CC1=C[C@@H]2[C@H]([C@@H](O)C[C@@]3(C)[C@H]2C[C@@H](C)[C@]3(O)C(=O)CO)[C@@]2(C)Cc3cnn(-c4ccccc4)c3C=C12	16.6 µM (active)	
COc1cc2nccc(Oc3ccc(NC(=O)Nc4cc(C)on4)c(Cl)c3)c2cc1OC	9.34 µM (active)	
Cc1cc(Nc2cc(CN3CCOCC3)c3nc(C)c(Cc4ccc(Cl)cc4F)n3n2)n[nH]1	8.33 µM (active)	
CCN(CC)CCCCNc1ncc2c(n1)N(C)C(=O)N(c1c(Cl)c(OC)cc(OC)c1Cl)C2	7.42 µM (active)	
CC(N[C@H]1CCCC[C@@H]1NC(=O)c1ccc(Cl)cc1)c1cccc2ccccc12 (stereo not given in full)	16.6 µM (active)	
N#Cc1c(NC(=O)c2cccc3ccccc23)sc2c1CCCC2	0.235 µM (active)	
COc1ccccc1[C@H](c1cccc2ccccc12)[C@@](C)(C#N)C(=O)N1CCC(c2cccc(C(F)(F)F)c2)CC1		inactive
COc1cccc2cc(-c3nc(C4CCC(C(=O)O)CC4)n4ncnc(N)c34)[nH]c12 (stereo not given)		inactive
NCc1c[nH]c(=S)n1[C@H]1CCc2c(F)cc(F)cc2C1		inactive
COC(=O)c1ccc2c(C(=Nc3ccc(N(C)C(=O)CN4CCN(C)CC4)cc3)c3ccccc3)c(O)[nH]c2c1	3.32 µM (active)	
Cc1ccc(F)c(NC(=O)Nc2ccc(-c3cccc4[nH]nc(N)c34)cc2)c1	18.6 µM (active)	

Experiment: viability loss with induced miR-34 in A549 – imaging, A549 dox-inducible miR-34, nuclei and caspase counts, primary screen (AID 1347080;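 active = compounds whose cell count with miR-34 switched on is under 0.7 times the count with it off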)
Conditions: A549 miR-34 inducible, Hoechst nuclei count, 48 h; active compounds read low; cell number ratio, induced over uninduced

SMILES	fold change
N#CCNC(=O)c1ccc(-c2ccnc(Nc3ccc(N4CCOCC4)cc3)n2)cc1	0.941
COc1ccc2c(c1)CC[C@@H]1[C@@H]2CC[C@]2(C)[C@@H](NCCCCCCN3C(=O)C=CC3=O)CC[C@@H]12	0.933 and 0.926
CC1(C)CCC2=C(O1)c1ccccc1C(=O)C2=O	1.06 and 1.01
Cc1ncc(-c2ccnc(Nc3ccc(S(C)(=O)=O)cc3)n2)n1C(C)C	0.998
Nc1nc(Nc2ccc(S(N)(=O)=O)cc2)nn1C(=O)c1c(F)cccc1F	0.887
O=C(Nc1ccccc1-c1cn2c(CN3CCNCC3)csc2n1)c1cnc2ccccc2n1	0.907
CC(C)c1cc(C(C)C)c(CC(=O)NS(=O)(=O)Oc2c(C(C)C)cccc2C(C)C)c(C(C)C)c1	0.956
CC1(C)CNc2cc(NC(=O)c3cccnc3NCc3ccncc3)ccc21	0.978
COc1cc2nccc(Oc3ccc(NC(=O)Nc4cc(C)on4)c(Cl)c3)c2cc1OC	1.35
Cc1cc(Nc2cc(CN3CCOCC3)c3nc(C)c(Cc4ccc(Cl)cc4F)n3n2)n[nH]1	1.46
N#Cc1c(NC(=O)c2cccc3ccccc23)sc2c1CCCC2	1.02
COc1cccc2cc(-c3nc(C4CCC(C(=O)O)CC4)n4ncnc(N)c34)[nH]c12 (stereo not given)	0.965
COC(=O)c1ccc2c(C(=Nc3ccc(N(C)C(=O)CN4CCN(C)CC4)cc3)c3ccccc3)c(O)[nH]c2c1	0.909
Cc1ccc(F)c(NC(=O)Nc2ccc(-c3cccc4[nH]nc(N)c34)cc2)c1	0.905
